Shown are actives, neighbours in structure and some others; about 19% of the full set was active somewhere.
KB-V1 cytotox = qHTS assay for MDR1-selective chemotherapeutics: Primary screen using the drug-selected MDR subline cells KB-V1; KB-V1 MDR cells viability, CellTiter-Glo, 72 h; Potency, µM (top dose mostly 46.1 µM), hits mostly cytotoxic; actives 3.4% (n = 400,000); AID 1347076, 2019; further: nearly all actives have a fitted effect of over 60% in size
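Potencies derive from concentration-effect curves fitted to normalized luminescence (CellTiter-Glo) of KB-V1 cells treated for 72 h at 37 degrees C in phenol-red-free DMEM containing 10% FBS.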
HT1080 IDH1KD tx = qHTS for induction of synthetic lethality in tumor cells producing 2HG: qHTS for the HT-1080-IDH1KD cell line | actives 2% (n = 360,000) | HT-1080 IDH1 knockdown viability, ATP luminescence, 48 h | Potency, µM (doses to about 46.1 µM), without a hit: at the top dose activity, negative = toxicity, usual class: cytotoxic;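 further: 0% = DMSO wells and -100% = cell-free medium wells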
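Using the IDH1-knockdown HT-1080 line run in the same batch and compound series as the NT line, viability after 48 h at 37 °C was determined by CellTiter-Glo luminescence and expressed as % activity.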
HT1080-NT tox = qHTS for induction of synthetic lethality in tumor cells producing 2HG: qHTS for the HT-1080-NT fibrosarcoma cell line; actives 1.6% (n = 360,000); Potency, µM (series often up to 46.1 µM), for the others: top-dose activity, negative = less viability, actives largely listed as cytotoxic; HT-1080-NT fibrosarcoma viability, CellTiter-Glo ATP luminescence, 48 h; AID 686970, 2013;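 further: NT is the 2HG producing partner of a matched IDH1 knockdown line; 0% = DMSO-treated cells and -100% = media-only wells without cells; nearly all actives have a fitted effect of over 55% in size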
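Viability of the 2HG-overproducing fibrosarcoma line after 48 hours of compound exposure at 37 degrees C was determined by luminescence with CellTiter-Glo, and concentration-effect curves were then fitted and categorized.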
TDP1 cell CPT = qHTS for Inhibitors of human tyrosyl-DNA phosphodiesterase 1 (TDP1): qHTS in cells in presence of CPT; chicken DT40 Tdp1-/-;hTDP1 cells + 20 nM CPT, ATP luminescence, 48 h; Potency, µM (series often up to 46.2 µM), without a hit: top-dose activity change, negative = growth inhibition, actives largely listed as inhibitors; actives 12% (n = 420,000); AID 686979, 2013; further: nearly all actives have a fitted effect of over 55% in size
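Chicken DT40 Tdp1-/- cells complemented with human TDP1, 400 cells/well, exposed to compounds plus 20 nM camptothecin for at least 48 h at 37 C; viability read as ATP content by CellTiter-Glo luminescence.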
TDP1 cell noCPT = qHTS for Inhibitors of human tyrosyl-DNA phosphodiesterase 1 (TDP1): qHTS in cells in absence of CPT; Potency, µM (titrated, usually from 46.2 µM), for inactives: at the top dose activity change, negative = growth inhibition, most hits filed as inhibitors; actives 15% (n = 420,000); DT40 Tdp1-/- hTDP1 cells, no CPT, ATP luminescence, 48 h; further: nearly all actives have a fitted effect of over 55% in size
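Compound effects on proliferation are scored in DT40 Tdp1-/-;hTDP1 cells in the absence of CPT. ATP levels (CellTiter-Glo luminescence) are recorded after a ≥48 hr, 37 °C incubation.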
KB-3-1 cytotox = qHTS assay for MDR1-selective chemotherapeutics: Primary screen using the parental adenocarcinoma cell KB-3-1; AID 1347075, 2019; Potency, µM (doses to about 46.1 µM), usual class: cytotoxic; actives 1.4% (n = 400,000); KB-3-1 viability, CellTiter-Glo ATP luminescence, 72 h; further: nearly all actives have a fitted effect of over 60% in size
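KB-3-1 cells, DMEM (no phenol red) + 10% FBS; compound by pin transfer, 72 h, 37 °C. Readout: CellTiter-Glo luminescence after 10 min. Data normalized, curve-fitted.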
Active calls of the source: *; i = inactive; ? = inconclusive; / = not tested or not shown; [ ] = remark or other dose. The call rests on the fitted dose curve; in most records, active means well fitted curve in the direction sought with a large enough effect; inconclusive means small, poorly fitted or top-dose-only effect, or another doubt; inactive means no such curve, though single readings can be large; an effect the other way counts as inactive or inconclusive. Unless noted, on the % scale 0 is the no-effect control and ±100 the full control effect; potency means the concentration at half of the fitted maximal effect.

SMILES	KB-V1 cytotox	HT1080 IDH1KD tx	HT1080-NT tox	TDP1 cell CPT	TDP1 cell noCPT	KB-3-1 cytotox
Cc1ccc(-n2[nH]c(C)c(/C=N/n3c(C)nc4ccccc4c3=O)c2=O)cc1	?	11µM*	18µM*	6.5µM*	23µM*	i
O=C(CN1C(=O)NC2(CCCCCC2)C1=O)Nc1ccccc1[N+](=O)[O-]	i	4%	-2%	-26%	-17%	i
CCC(C)(C)NC(=O)C1CCN(S(=O)(=O)c2c(C)noc2/C=C/c2ccc(C)cc2)CC1	i	/	/	23µM*	?	i
CCc1ccc(C(=O)c2cn(CC(=O)Nc3cccc(C)c3C)c3nc(C)ccc3c2=O)cc1	i	/	/	?	-15%	i
Cc1ccc(S(=O)(=O)N2CCN(C(=O)CN3C(=O)NC(C)(c4ccc5ccccc5c4)C3=O)CC2)cc1 (stereo unspecified)	?	0%	-9%	?	?	i
Cc1cccc(C)c1NC(=O)c1nc(SC(C)C)ncc1Cl	i	/	/	18µM*	?	i
COc1ccc(NCC(=O)N/N=C/c2c(C)nn(Cc3ccccc3)c2Cl)cc1	12µM*	11%	6%	-20%	?	i
CC(C)Cn1c(SC(C)C(=O)Nc2ccc3c(c2)OCCO3)nc2ccccc2c1=O (stereo unspecified)	21µM*	-26%	-24%	29µM*	?	i
CCOC(=O)C(CC)(CC)C(=O)/C=C/c1ccc(Br)cc1	18µM*	?	?	?	16µM*	21µM*
CCCCNC(=O)C1(C)CCCCN1CC(=O)c1ccc(OC)cc1 (stereo unspecified)	i	13%	17%	16µM*	26µM*	i
CC1(C)OC(=O)N(c2ccccc2)C12C=Cc1cc(Br)ccc1O2 (stereo unspecified)	?	-15%	-11%	?	?	i
CCc1ccc(C(=O)c2cn(Cc3ccc(F)cc3)c3cc(OC)c(OC)cc3c2=O)cc1	?	/	/	5.8µM*	6.5µM*	?
O=C1COc2ccccc2C(c2nc3ccccc3[nH]2)N1C1CC1 (stereo unspecified)	i	18%	11%	-2%	-1%	i
Cc1ccc(CNC(=O)CCCN2C(=O)CCn3nc(-c4cn(C)c5ccccc45)cc32)cc1	i	/	/	-8%	-1%	i
CCOC(=O)c1c(NC(=O)C2COc3ccccc3O2)sc2c1CC(C)(C)NC2(C)C (stereo unspecified)	i	16µM*	?	13µM*	12µM*	?
CCCCCCCCCCCCN1[C@@H](CC(=O)OC)c2cc(C(F)(F)F)ccc2S1(=O)=O	i	7%	6%	?	13µM*	i
CCOC(=O)C1=C(O)/C(=C\c2cc(C)n(-c3ccccc3F)c2C)N=C1C	i	-3%	1%	12µM*	23µM*	i
Cc1ccc(C(=O)NC(C#N)=C(Cl)Cl)cc1	i	21µM*	6.5µM*	?	2.3µM*	?
CN(C)CCN(CC1CCCN(Cc2ccccc2F)C1)C(=O)c1ccc(F)cc1 (stereo unspecified)	i	-27%	-26%	0%	-28%	i
CCC(=O)N1c2ccccc2CC1C(=O)NCCN1CCN(c2cccc(C)c2C)CC1 (stereo unspecified)	i	/	/	23µM*	?	i
O=C(CSc1ccc(-c2cccnc2)nn1)Nc1ccc(F)c(F)c1	9.2µM*	-2%	?	?	?	i
Cc1cccc(-n2nnnc2SCC(=O)c2cc(C)n(Cc3ccco3)c2C)c1	18µM*	?	-20%	?	?	i
CCN(CC)S(=O)(=O)c1ccc(N/N=C/c2ccc(OC)c(OC)c2OC)nc1	i	8%	2%	?	18µM*	i
O=C(CCSc1nc(-c2ccc3c(c2)OCO3)cc(C(F)(F)F)n1)NCc1ccccc1	i	?	-12%	?	15µM*	i
OC(COc1ccccc1)CN1CCN(C(c2ccccc2)c2ccccc2)CC1 (stereo unspecified)	?	-16%	-8%	?	?	i
SMILES	KB-V1 cytotox	HT1080 IDH1KD tx	HT1080-NT tox	TDP1 cell CPT	TDP1 cell noCPT	KB-3-1 cytotox
O=C(NCCc1c[nH]c2ccccc12)C(=O)c1c[nH]c2ccccc12	i	?	?	?	15µM*	?
COc1ccc(-c2cc(NC=O)c3ncc(-c4cccc(C(=O)N(C)C)c4)n3c2)cn1	i	-1%	-8%	23µM*	16µM*	i
Cc1cccc(C(=O)NCCN2CCCC2)c1	i	-18%	-12%	-5%	-21%	i
Cc1ccc(NC(=O)Cn2cccc2)cc1C	i	-9%	13%	-22%	-3%	i
CCOC(=O)NC(=O)/C(C#N)=N\Nc1cccc(Cl)c1	i	-3%	1%	23µM*	21µM*	?
CC1CN(CC(=O)NCCc2ccncc2)Cc2ccccc2O1 (stereo unspecified)	/	/	/	6%[9.04 µM]	-11%	/
Cc1ccc(C(=O)N2CCN(C(=O)c3ccccc3)C2c2ccc(N(C)C)cc2)cc1 (stereo unspecified)	?	3%	-1%	-7%	?	i
COc1ccc(C(=O)NC(=S)Nc2ccccc2N2CCCCC2)cc1[N+](=O)[O-]	?	-19%	-21%	12µM*	6.5µM*	?
Cc1cc2nc3c(nc2cc1C)C(O)=C3O	i	5%	0%	?	?	i
Oc1[nH]c(=S)sc1C=C1N=c2ccccc2=N1	i	4%	-7%	-2%	-25%	i
CCOc1ccc2c(c1)c(=O)c(C(=O)c1ccccc1)cn2Cc1ccccc1	i	/	/	21µM*	15µM*	i
Cc1ccc(S(=O)(=O)Nc2ccc3c(c2)C(=O)N([C@@H](C)CO)C[C@@H](C)[C@@H](CN(C)C(=O)NC2CCCCC2)OCCCC[C@H](C)O3)cc1	i	2%	-10%	0%	-16%	i
CCOC(=O)CCCCCC(=O)Nc1ccc2c(c1)C(=O)N([C@H](C)CO)C[C@H](C)[C@H](CN(C)C(=O)C1CCCCC1)OCCCC[C@@H](C)O2	i	-1%	-4%	?	21µM*	i
CN(Cc1ccco1)C(=O)c1cc(NC(=O)C2CCC2)c2c(c1)nc(-c1ccncc1)n2C	/	/	/	?	-18%	/
Cc1cccn2c(=O)c(C(=O)NCCCN3CC(C)CC(C)C3)c(O)nc12 (stereo unspecified)	i	8%	0%	14%	-18%	i
